Records with an inconclusive call do not appear. A number with no mark means an inactive call. Active and inactive are the calls of the source. The call rests on the fitted dose curve; in most records, active means well fitted inhibition curve with a large enough effect; inconclusive means small, poorly fitted or top-dose-only effect; inactive means flat fitted curve, though single readings scatter.

The nature of this assay: Drug repurposing screens with cells derived from glioblastoma tumor samples (AID 1345199). Further: nearly all actives have a fitted effect of over 40% in size. The settings on record: GBM patient neurospheres viability, ATP luminescence, 48 h. As to the method:
CD133+ cells were isolated from GBM patient biopsies and cultured as neurospheres. Neurospheres from four patients were used to screen the NCATS pharmaceutical collection (NPC) library of approved drugs and bioactive compounds. […] The neurospheres were incubated with drugs for 48 hours in 1536-well format, then assayed with an ATP content cell viability assay. […] These hits were cherry picked to confirm activity in the four original GBM lines screened plus three other slower growing GMB lines (unable to yield enough cells for a full primary screen). Variable activities of the confirmed primary hits in the different GBM patient lines were observed. The patient line 206 responded to the greatest number of compounds and line 923 responded to the least amount of active compounds.

[1] abbreviates: at 45.9 µM (top of the series), tumour line B.
The mark [2] stands for this setting: at 45.9 µM (top of the series), tumour line D.
The mark [3] stands for this setting: at 46.1 µM (top of the series), tumour line C.
Setting [4] is: at 46 µM (top of the series), tumour line A.
Setting [5] is: at 91.6 µM (top of the series), tumour line B.
[6] abbreviates: at 91.6 µM (top of the series), tumour line D.
Setting [7] is: at 99.2 µM (top of the series), tumour line C.
On the % scale 0 is the no-effect control and ±100 the full control effect; potency means the concentration at half of the fitted maximal effect.

As for `O=C(O)c1ccccc1S`, the activity, negative = cell killing runs as follows: under setting [1], 0.0031%; under setting [2], 6.57%; under setting [3], 1.53%.
In the case of `O=C(OCC1(COC(=O)c2cccnc2)CCCC(COC(=O)c2cccnc2)(COC(=O)c2cccnc2)C1O)c1cccnc1`, the activity, negative = cell killing runs as follows: under setting [1], -11.6%; under setting [2], -18.7%; under setting [3], 2.18%.
Turning to `OCc1cccnc1`, the activity, negative = cell killing under setting [1] is -6.38%; the activity, negative = cell killing under setting [2] is -1.28%; the activity, negative = cell killing under setting [4] is -22%; the activity, negative = cell killing under setting [3] is -5.89%.
Turning to `CC(=O)N[C@@H](CCC(N)=O)C(=O)O`, the activity, negative = cell killing under setting [1] was -17.6%; the activity, negative = cell killing under setting [2] was -7.79%; the activity, negative = cell killing under setting [3] is -4.41%.
On to `CCOC(=O)Cn1cccc1-c1nc(-c2ccc(OC)cc2)c(-c2ccc(OC)cc2)s1`, for which the activity, negative = cell killing was -12.2% under setting [1], -21.7% under setting [2] and -5.22% under setting [3]. Moreover, the Potency (tumour line A) was 6.31 µM (active).
Consider `CC(=O)OCC(=O)[C@@]1(O)[C@H](OC(C)=O)C[C@H]2[C@@H]3CCC4=CC(=O)C=C[C@]4(C)[C@@]3(F)[C@@H](O)C[C@@]21C`, for which the activity, negative = cell killing is -11.4% under setting [1], -13% under setting [2], -9.78% under setting [4] and -2.85% under setting [3].
The corresponding values for `C[C@H]1NCc2cc(-c3ccc4c(=O)c(C(=O)O)cn(C5CC5)c4c3OC(F)F)ccc21` are 3.7%, 27.3%, -27.3% and -18%.
For `CC(C)(C)C(O)/C=C/c1ccc2c(c1)OCO2` (stereo unspecified), the activity, negative = cell killing runs as follows: under setting [1], -14.2%; under setting [2], -29.5%; under setting [3], 10.3%. Besides, the Potency (tumour line A) is 15.8 µM (active).
In the case of `O=C(NN1CCCC1)NS(=O)(=O)c1ccc(Cl)cc1`, the activity, negative = cell killing under setting [1] is 1.6%; the activity, negative = cell killing under setting [2] is -25.9%; the activity, negative = cell killing under setting [3] was 2.27%.
With `CCCCNc1ccc(C(=O)OCCN(CC)CC)cc1`, the activity, negative = cell killing under setting [3] is -27.5%. Further, the Potency is 14.1 µM (active) (tumour line A) and 14.1 µM (active) (tumour line D).
Turning to `COC(=O)c1c(Cl)c(Cl)c(C(=O)OC)c(Cl)c1Cl`, the activity, negative = cell killing is -13.9% under setting [5], -16.3% under setting [6] and -5.72% under setting [7].
The corresponding values for `CCCCC(CC)COC(=O)c1ccccc1C(=O)O` (stereo unspecified) are -11.6%, -15.6% and -7.68%.

(Values after PubChem BioAssay (NCATS).)
